Reference: PubChem BioAssay (NCI)
The panel holds about 83,000 compounds, 20% with a hit somewhere; the sample as a whole holds those more often.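 The test compound was applied at a single concentration to cells in 96-well plates for 48 hours, and percent growth was recorded.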 A number with no mark means an inactive call. Active and inactive are the calls of the source. How the source made its calls: active means growth percent below 10; inactive means the rest.

Columns and labels:
Experiment in all cases: NCI-60 one-dose screen, 48 h (100 = growth as untreated, 0 = no growth, -100 = all killed)
EKVX NSCLC = conditions: 10 µM
SN12C renal = conditions: 10 µM
UO-31 renal = conditions: 10 µM
TK-10 renal = conditions: 10 µM unless noted
ACHN renal = conditions: 10 µM
CAKI-1 renal = conditions: 10 µM
A498 renal = conditions: 10 µM
CCRF-CEM leukemia = conditions: 10 µM
MOLT-4 leukemia = conditions: 10 µM

SMILES	growth (EKVX NSCLC) [%]	growth (SN12C renal)	growth (UO-31 renal)	growth (TK-10 renal)	growth (ACHN renal)	growth (CAKI-1 renal)	growth (A498 renal)	growth (CCRF-CEM leukemia)	growth (MOLT-4 leukemia)
O=c1cc(-c2ccccc2)[nH]c2c1CCCC2	43.3	44.6%	50.8%	34.5%	40.5%	24.5%	19.2%	32.6%	41.1%
COCCCC/C(=N\OCCN)c1ccc(C(F)(F)F)cc1	93.1	94%	74.1%	98.9%		83.5%	89.1%	101%	96.7%
CC(=O)Nc1cccc(NC(C)=O)n1	104	99.7%	99.4%	111%	105%	126%	100%	90.3%	111%
OC1CCCc2ccccc21 (centres undefined)	100	99%	60.6%	86.4%	97.9%	121%	120%	94.8%	105%
CC1C(=O)c2ccccc2CC1C(=O)O (centres undefined)	113	112%	100%		98.5%	83.2%	142%	99.1%	97.3%
COc1ccc(C(C)C=O)cc1 (centres undefined)	126	104%	93.7%	92.1%	103%	104%	121%		93%
N#Cc1c(N)sc(=S)c2c1CCCC2	107	105%	91.6%	116%	103%	98.5%	113%	101%	95.4%
C=CC(=O)OCCCCCCCC	111	103%	88.4%	140%	101%	97.6%	89.8%	83%	89.9%
COc1cc([C@@H]2c3cc4c(cc3[C@H](O)[C@H]3COC(=O)[C@H]23)OCO4)cc(OC)c1OC	38.8	32.9%	48.2%	51.4%	34.6%	26.9%	-10.2% (active)	6.58% (active)	-6.06% (active)
CCC(=O)Oc1ccc(OC)cc1	104	101%	80.9%	84.4%	101%	98.3%	101%	101%	92.5%
COc1cc(C(=O)N/N=C/c2cccc([N+](=O)[O-])c2)cc(OC)c1OC	83.8	93.8%	73.7%	81.1%	79.9%	55.4%	26.3%	62.1%	70.7%
CC1(c2ccccc2)NC(=O)NC1=O (centres undefined)	120	96.9%	82.5%	98.8%	107%	104%	123%	102%	101%
COC(=O)Nc1nc2ccc(C(=O)c3cccs3)cc2[nH]1	37.8	29.6%	48.8%	61.6%	40.5%	19.8%	-1.63% (active)	6.93% (active)	-13.6% (active)
CCc1nn(Cc2ccccc2)c2nc(C)c(CCc3ccccc3)c(Cl)c12	84.3	86.1%		91.5%	98.4%	67.8%	99.1%	80.1%	96%
OCc1cccc2ccccc12	119	108%	95.5%	100%	98.6%	110%	109%		97.5%
CNc1nc(NC)c2cn[nH]c2n1	99.2	100%	78.6%		108%	88.6%	112%	5.44% (active)	101%
COc1cc2c(cc1OC)[C@H](C(=O)O)[C@@H](c1ccc(OC(C)C)c(OC)c1)N(C)C2=O	92.7	90.4%	97.6%	96.2%	96.2%	80%	137%	96.6%	94.3%
O=[N+]([O-])c1ccc(Sc2ccncn2)c([N+](=O)[O-])c1	105	51.3%	51.1%	34.3%	37.2%	39.7%	127%	41.2%	66.1%
COC1=CC(=O)c2nc(Cl)ccc2C1=O	74	-69.5% (active)	23.5%	84.2%	42.6%	91.6%	108%	1.69% (active)	-27.4% (active)
CCCCN(CCCC)CCCO	110	107%	104%	85%	105%	106%	114%		113%
CNS(=O)(=O)c1ccc(Cl)c(Cl)c1	99	92.7%	109%	89.4%	99.5%		104%	104%	84.9%
CN(C)C(C)(C)CC(C)(C)C	95.8	98.3%	76.7%	143%	100%	101%	110%	89.8%	95.1%
COc1cc2nc3cc([N+](=O)[O-])ccc3c(Cl)c2cc1OC	83.3	97.7%	84.1%	95.2%		101%	7.26% (active)		107%
O=c1cc(-c2ccccc2)oc2c1ccc1ccccc12	80.1	84.2%	58.9%	108%	77%	90.8%	73%	89.4%	75.6%

SMILES	growth (EKVX NSCLC) [%]	growth (SN12C renal)	growth (UO-31 renal)	growth (TK-10 renal)	growth (ACHN renal)	growth (CAKI-1 renal)	growth (A498 renal)	growth (CCRF-CEM leukemia)	growth (MOLT-4 leukemia)
CC1Cc2ccccc2O1 (centres undefined)	122	106%	90.6%	129%	101%	102%	115%	112%	105%
NC(C(=O)O)c1ccc([N+](=O)[O-])cc1 (centres undefined)	98	91.6%	78.2%	156%		99.5%	107%	98.5%	105%
NC(=O)N/N=C\c1ccco1	119	98.4%	94.7%	100%	111%	108%	117%	102%	101%
COC(=O)/C=C1\Sc2cc(F)ccc2NC1=O	88.2	116%	101%	139%	111%	60.9%	126%	87.9%	92.3%
O=C(NCO)c1ccccc1	108	105%	78.9%	144%	97.4%	98.5%	106%		95.4%
NC(=S)CN1CCOCC1	112	103%	88%	99.3%		95.6%	89.9%	-25.8% (active)	32.3%
Cc1ccncc1C(N)=O	106	101%	97%	112%	95.3%	64.4%	82.7%	83.1%	95.2%
N#Cc1ccc(OC(=O)Nc2ccc(Cl)c(Cl)c2)cc1		79.5%	60.6%	90.7%	50.8%	35.8%	106%		79.9%
O=S(=O)(O)c1cc(O)c2c(N=Cc3ccccc3O)c(S(=O)(=O)O)ccc2c1		109%	73.2%	118%	101%	96.2%	107%		99.2%
O=C(CCl)N1CCN(C/C=C/c2ccccc2)CC1		64.6%	93.1%	85.6%	95.8%	99.3%	94%	21.7%	71.4%
CCCCCC(C)(CC(=O)O)CC(=O)O		110%	97.6%	111%	103%	116%	113%	107%	103%
N#CC(=Nc1cccc(F)c1)C1=C(O)c2ccccc2C1=O		82.8%	78.6%	110%	87.1%	47%	79.4%		96.5%
COc1cccc(COC(=O)Nc2ccccc2)c1OC		96.9%	99.5%	107%	104%	88.5%	105%		100%
COC(=O)Nc1cccc(Cl)c1OC		112%	95.6%	120%	99.8%	94.5%	61.9%		103%
CN(C)c1ccc2nc3ccc(=N)cc-3sc2c1		57.3%	57.3%	105%	53%	68.3%	55.8%		
Cc1ccccc1C1N=C2Oc3ccccc3C=C2C(=O)N1 (centres undefined)		43.3%	52%	53.7%	50.6%	31.1%	-11.6% (active)	38.4%	44%
c1ccc(Cc2ccccc2)cc1	102	95.1%		99%	107%	85.7%	102%	104%	-26.2% (active)
COc1ccc(/C=C/c2cccc[n+]2C)cc1		110%	64.9%		91%	63%	71%		102%
CC(=O)OC(OC(C)=O)C1CCCO1 (centres undefined)	97.7	96.8%		103%	98.7%	112%	106%	109%	123%
O=C1OC(c2ccc(F)cc2)CC1CN1CCOCC1 (centres undefined)		102%	83.5%	83.2%	105%	85.8%			102%
O=C(Nc1cccc(NC(=O)Nc2cc(C(F)(F)F)ccc2Cl)c1)Nc1cc(C(F)(F)F)ccc1Cl		22%	0.156% (active)	-13.8% (active)	9.11% (active)	-2.82% (active)	-3.96% (active)	5.91% (active)	2.16% (active)
O=C(O)c1ccccc1NCc1ccco1	103	99.8%		64.7%	115%		99.9%	98.6%	104%
CSC(=N\N=C\c1ccc(N(C)C)cc1)/N=C/N(C)C		108%	101%	131%	101%	104%	97%		101%
COc1ncnc2c1cnn2C	100	98.2%		108%	98.1%	105%	99.7%	97%	89.9%
